An excerpt weighted towards active compounds, which were near 8.8% of everything screened.
HT1080NT lethal: kills 2HG-producing HT-1080-NT fibrosarcoma cells. HT-1080-NT fibrosarcoma viability, CellTiter-Glo ATP luminescence, 48 h. Potency, µM (highest dose often 46.1 µM), actives largely listed as cytotoxic. 360,000 compounds, 1.6% hits;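 further: NT is the 2HG producing partner of a matched IDH1 knockdown line; nearly all actives have a fitted effect of over 55% in size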
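Fibrosarcoma NT cells, 750 per well in 5% FBS RPMI, were exposed to compound for 48 hours. Viability: CellTiter-Glo luminescence.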
IL-1B inflam inh: inflammasome signaling inhibition, IL-1 beta readout; THP-1 LPS/ATP IL-1B secretion, AlphaLISA, 16 h; hits give low values; 360,000 compounds, 4.7% hits; activity change, % at 57.5 µM; AID 743279; in the data active means activity change below about -50%; inconclusive means mostly about -30% to -49%
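THP-1 cells pretreated 1 hr with compounds (up to 57.5 uM final), then stimulated with LPS (250 ng/mL final) plus ATP (1.25 mM final); secreted IL-1B measured by AlphaLISA after 16 hr, decreased signal indicating inhibition.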
KB-3-1 tox: KB-3-1 parental cell cytotoxicity; KB-3-1 viability, CellTiter-Glo ATP luminescence, 72 h; Potency, µM (top dose mostly 46.1 µM), most hits filed as cytotoxic; 400,000 compounds, 1.4% hits; AID 1347075; further: nearly all actives have a fitted effect of over 60% in size
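KB-3-1 parental drug-naive adenocarcinoma cells in DMEM/10% FBS, incubated 72 h at 37 C with pin-transferred compounds across a concentration series. Viability by CellTiter-Glo luminescence; concentration-response curves fitted after normalization.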
HT1080 IDH1KD tx: kills HT-1080 cells with IDH1 knockdown | HT-1080 IDH1 knockdown viability, ATP luminescence, 48 h | Potency, µM (top dose mostly 46.1 µM), hits mostly cytotoxic | 360,000 compounds, 2% hits | AID 686971
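IDH1KD HT-1080 cells, 750/well, RPMI + 5% FBS; compound pinned after 2 h settling; 48 h, 37 °C; CellTiter-Glo luminescence; % activity normalised to DMSO and no-cell wells; curves fitted, classed by r2 and efficacy.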
KB-V1 cytotox: kills drug-selected multidrug resistant KB-V1 cells | KB-V1 MDR cells viability, CellTiter-Glo, 72 h | Potency, µM (series often up to 46.1 µM), usual class: cytotoxic | 400,000 compounds, 3.4% hits | AID 1347076; further: nearly all actives have a fitted effect of over 60% in size
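Potencies derive from concentration-effect curves fitted to normalized luminescence (CellTiter-Glo) of KB-V1 cells treated for 72 h at 37 degrees C in phenol-red-free DMEM containing 10% FBS.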
Numbers stand for hits. Unless noted, the call rests on the fitted dose curve; in most records, active means well fitted curve in the direction sought with a large enough effect; inconclusive means small, poorly fitted or top-dose-only effect, or another doubt; inactive means no such curve, though single readings can be large; an effect the other way counts as inactive or inconclusive.

Cc1cccnc1NC(=O)c1nn(C)c2c1CS(=O)(=O)c1ccccc1-2 was read as HT1080NT lethal inactive, IL-1B inflam inh inactive, KB-3-1 tox inactive, HT1080 IDH1KD tx inactive and KB-V1 cytotox inactive.
For CN1CCCC(OC(=O)c2ccc(S(=O)(=O)N(C)C)cc2)C1 (configuration not stated) the results were HT1080NT lethal inactive, IL-1B inflam inh inactive, KB-3-1 tox inactive, HT1080 IDH1KD tx inactive and KB-V1 cytotox inactive.
`Cn1cnnc1SCC(=O)Nc1ccc2nc(SCc3ccccc3F)sc2c1` gave HT1080NT lethal inactive, IL-1B inflam inh inactive, KB-3-1 tox inactive, HT1080 IDH1KD tx inactive and KB-V1 cytotox 20.6µM.
For COc1ccc(OC)c(NC(=O)c2ccc(CSc3nnc(C)s3)cc2)c1 the results were HT1080NT lethal inactive, IL-1B inflam inh -59.8, KB-3-1 tox inactive, HT1080 IDH1KD tx inactive and KB-V1 cytotox inactive.
Screening COc1ccccc1-c1ccc2c(c1)C(C)(Cc1ccc(OC(F)(F)F)cc1)C(=O)N2 (configuration not stated) returned HT1080NT lethal inconclusive, IL-1B inflam inh -52, KB-3-1 tox inactive, HT1080 IDH1KD tx inconclusive and KB-V1 cytotox inactive.
For COCCCNCCOc1ccccc1-c1ccccc1 the results were HT1080NT lethal inactive, IL-1B inflam inh inactive, KB-3-1 tox inactive, HT1080 IDH1KD tx inactive and KB-V1 cytotox inactive.
`CCC(C(=O)Nc1ccc(OC)c(Cl)c1)c1ccccc1` (configuration not stated) gave HT1080NT lethal inactive, IL-1B inflam inh inactive, KB-3-1 tox inactive, HT1080 IDH1KD tx inactive and KB-V1 cytotox inactive.
For CCc1cccc(NC(=O)NC(=O)Cn2nnc(C(=O)OC)c2C(=O)OC)c1 the results were HT1080NT lethal inactive, IL-1B inflam inh inconclusive, KB-3-1 tox inconclusive, HT1080 IDH1KD tx inactive and KB-V1 cytotox inactive.
`CC(=O)N1CCN(c2ccc(C(N)=O)cc2[N+](=O)[O-])CC1` gave HT1080NT lethal inactive, IL-1B inflam inh inactive, KB-3-1 tox inactive, HT1080 IDH1KD tx inactive and KB-V1 cytotox inactive.
Screening NNC(=O)[C@H](Cc1ccccc1)NC(=O)NCCc1ccccc1 returned HT1080NT lethal inactive, IL-1B inflam inh inactive, KB-3-1 tox inactive, HT1080 IDH1KD tx inactive and KB-V1 cytotox inactive.
c1coc(-c2nc3n(n2)C2(CCCCC2)[C@@H]2CCCC[C@@H]2N3)c1 was read as KB-3-1 tox inactive and KB-V1 cytotox inactive.
CN(c1ccc(C(=O)N2CCOCC2)cc1)S(=O)(=O)c1ccc(Cl)cc1 was read as HT1080NT lethal inactive, IL-1B inflam inh inactive and HT1080 IDH1KD tx inactive.
COCC(=O)N(Cc1cc2ccc(C)c(C)c2n2nnnc12)C1CCCC1 was read as HT1080NT lethal inactive, IL-1B inflam inh inactive, KB-3-1 tox inactive, HT1080 IDH1KD tx inactive and KB-V1 cytotox inactive.
`CCCN(Cc1cccs1)C(=O)Nc1cc(Cl)ccc1C` gave KB-3-1 tox inactive and KB-V1 cytotox inactive.
For O=S(=O)(c1ccc(Cl)cc1)c1cnc2ccccc2n1 the results were HT1080NT lethal inconclusive, IL-1B inflam inh -99.1, KB-3-1 tox inactive, HT1080 IDH1KD tx inconclusive and KB-V1 cytotox inactive.
For Cc1nc(Cl)sc1C(=O)Nc1ccc(C(C)(C)C)cc1 the results were HT1080NT lethal inactive, IL-1B inflam inh -91, KB-3-1 tox inactive, HT1080 IDH1KD tx inactive and KB-V1 cytotox inactive.
COc1cc(C(=O)N/N=C(\C)c2ccc3c(c2)OCO3)cc(OC)c1OC was read as HT1080NT lethal 2.1µM, IL-1B inflam inh inactive, KB-3-1 tox 4.6µM, HT1080 IDH1KD tx 3.7µM and KB-V1 cytotox 5.2µM.
OC[C@H]1O[C@@H](c2nc3ccc(-c4nc(-c5ccc(Br)cc5)no4)cc3[nH]2)C[C@@H]1O was read as HT1080NT lethal 18.4µM, IL-1B inflam inh inactive, KB-3-1 tox inactive, HT1080 IDH1KD tx 18.4µM and KB-V1 cytotox inactive.
CCOC(=O)C(CC)Sc1c(CC)cnc2c1c(=O)n(C)c(=O)n2C (configuration not stated) was read as KB-3-1 tox inactive and KB-V1 cytotox inactive.
Screening O=C(CN1CCN(c2ccc(F)cc2)CC1)N1CCC(Cc2ccccc2)CC1 returned HT1080NT lethal inactive, IL-1B inflam inh -52, KB-3-1 tox inactive, HT1080 IDH1KD tx inactive and KB-V1 cytotox inconclusive.
For CCOC(=O)c1c(-c2ccccc2)csc1NC(=O)C(C)NCCCN1CCOCC1 (configuration not stated) the results were HT1080NT lethal inconclusive, IL-1B inflam inh -53, KB-3-1 tox inconclusive, HT1080 IDH1KD tx inconclusive and KB-V1 cytotox inconclusive.
NC(=O)c1ccccc1NC(=O)/C=C/C(=O)O was read as HT1080NT lethal inactive, IL-1B inflam inh inactive, KB-3-1 tox inactive, HT1080 IDH1KD tx inactive and KB-V1 cytotox inactive.
c1ccc(CCCNCCCn2cnc3c(OCc4ccccc4)ncnc32)cc1 was read as HT1080NT lethal inactive, IL-1B inflam inh -85.7, KB-3-1 tox inactive, HT1080 IDH1KD tx inconclusive and KB-V1 cytotox inactive.
COc1ccc(C)cc1NC(=O)C(=O)NCC1(c2ccccc2)CCCC1 was read as KB-3-1 tox inactive and KB-V1 cytotox inactive.
`COc1ccc(-c2n(Cc3ccccc3)c3ccccc3[n+]2Cc2ccccc2)cc1` gave HT1080NT lethal 4.6µM, IL-1B inflam inh -87, KB-3-1 tox 7.3µM, HT1080 IDH1KD tx 5.8µM and KB-V1 cytotox inactive.
For CCN1CCc2c(sc(NC(=O)c3ccc(S(=O)(=O)N(C)C4CCCCC4)cc3)c2C(N)=O)C1 the results were KB-3-1 tox inactive and KB-V1 cytotox inactive.
`O=[N+]([O-])c1cc(S(=O)(=O)Nc2ccccc2)ccc1Nc1ccccc1` gave HT1080NT lethal 7.3µM, IL-1B inflam inh inactive, KB-3-1 tox inconclusive, HT1080 IDH1KD tx inactive and KB-V1 cytotox inconclusive.
Screening CC1(Cc2cccc(C(F)(F)F)c2)C(=O)Nc2ccc(-c3ccc(F)c(Cl)c3)cc21 (configuration not stated) returned HT1080NT lethal inconclusive, IL-1B inflam inh -70, KB-3-1 tox inactive, HT1080 IDH1KD tx inconclusive and KB-V1 cytotox inactive.
`Brc1ccc(CSc2nnc3ccccn23)cc1` gave HT1080NT lethal inactive, IL-1B inflam inh inactive, KB-3-1 tox inactive, HT1080 IDH1KD tx inactive and KB-V1 cytotox inactive.
`N#C/C(=N\Nc1ccccc1)C(N)=S` gave HT1080NT lethal inactive, KB-3-1 tox inactive, HT1080 IDH1KD tx inactive and KB-V1 cytotox inactive.
Screening CCOc1cc(C(=O)OCc2cc(=O)n3c(C)csc3n2)cc(OCC)c1OCC returned KB-3-1 tox inactive and KB-V1 cytotox inconclusive.
CC1CCCCN1C(=O)COC(=O)c1ccc2ccccc2n1 (configuration not stated) was read as HT1080NT lethal inactive, IL-1B inflam inh inactive, KB-3-1 tox inactive, HT1080 IDH1KD tx inactive and KB-V1 cytotox inactive.

Assay outcomes as filed in PubChem BioAssay.
